KDM5B inh: KDM5B demethylase inhibition | Q9UGL1 | KDM5B demethylase, FDH-coupled NADH fluorescence (FDH is formaldehyde dehydrogenase) | Potency, µM (doses to about 57.7 µM), most hits filed as inhibitors | 220,000 compounds, 2.6% hits | AID 1347165; active = well fitted inhibition curve with a large enough effect; also: 0% is about no effect; nearly all actives have a fitted effect of over 70% in size
Target sequence (Q9UGL1 whole entry, looked up): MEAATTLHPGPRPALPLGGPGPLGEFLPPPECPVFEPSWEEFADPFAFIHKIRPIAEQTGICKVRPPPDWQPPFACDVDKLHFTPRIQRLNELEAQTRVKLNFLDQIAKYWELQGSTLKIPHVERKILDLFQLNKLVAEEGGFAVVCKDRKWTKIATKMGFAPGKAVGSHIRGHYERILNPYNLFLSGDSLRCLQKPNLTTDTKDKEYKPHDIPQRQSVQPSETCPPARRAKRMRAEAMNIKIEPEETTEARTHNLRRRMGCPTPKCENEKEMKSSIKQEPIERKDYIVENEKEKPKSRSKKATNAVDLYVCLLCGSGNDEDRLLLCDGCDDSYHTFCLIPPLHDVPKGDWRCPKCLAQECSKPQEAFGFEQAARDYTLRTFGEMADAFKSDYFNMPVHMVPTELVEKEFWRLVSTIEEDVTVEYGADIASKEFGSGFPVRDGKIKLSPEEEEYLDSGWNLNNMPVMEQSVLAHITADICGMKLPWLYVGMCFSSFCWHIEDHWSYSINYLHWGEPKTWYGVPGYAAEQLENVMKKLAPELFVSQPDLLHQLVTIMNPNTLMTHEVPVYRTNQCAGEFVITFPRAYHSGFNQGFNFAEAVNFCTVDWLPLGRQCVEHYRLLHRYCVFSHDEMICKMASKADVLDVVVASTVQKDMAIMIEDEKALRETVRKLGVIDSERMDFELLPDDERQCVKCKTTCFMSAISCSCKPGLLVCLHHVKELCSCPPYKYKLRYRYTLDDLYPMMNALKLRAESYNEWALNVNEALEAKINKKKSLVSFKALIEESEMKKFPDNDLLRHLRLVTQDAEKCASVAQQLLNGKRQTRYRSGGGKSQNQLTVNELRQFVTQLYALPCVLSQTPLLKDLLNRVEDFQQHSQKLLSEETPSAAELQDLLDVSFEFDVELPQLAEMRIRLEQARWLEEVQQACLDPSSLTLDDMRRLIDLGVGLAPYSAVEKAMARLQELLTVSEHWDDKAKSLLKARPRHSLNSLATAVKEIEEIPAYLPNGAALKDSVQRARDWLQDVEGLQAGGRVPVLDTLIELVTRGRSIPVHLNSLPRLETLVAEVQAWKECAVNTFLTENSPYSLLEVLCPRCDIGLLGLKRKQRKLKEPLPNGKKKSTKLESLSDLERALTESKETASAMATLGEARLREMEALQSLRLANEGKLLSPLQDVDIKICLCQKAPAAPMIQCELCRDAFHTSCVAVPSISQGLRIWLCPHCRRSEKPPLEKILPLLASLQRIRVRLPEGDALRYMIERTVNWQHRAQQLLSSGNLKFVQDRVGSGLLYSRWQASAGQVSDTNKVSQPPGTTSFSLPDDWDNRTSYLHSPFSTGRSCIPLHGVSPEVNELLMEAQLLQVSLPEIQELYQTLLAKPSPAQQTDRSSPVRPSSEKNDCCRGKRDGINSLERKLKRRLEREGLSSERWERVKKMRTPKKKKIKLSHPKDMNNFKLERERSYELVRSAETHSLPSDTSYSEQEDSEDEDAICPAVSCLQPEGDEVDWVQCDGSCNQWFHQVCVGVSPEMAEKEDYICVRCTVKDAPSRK
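qHTS format, multiple compound concentrations. Buffer 50 mM HEPES pH 7.5/0.01% Tween-20; 200 nM KDM5BΔAP final; 10 min compound preincubation; substrate-mix levels 12.5 µM peptide, 25 µM α-KG, 0.25 mM NAD⁺; 30 min RT; ΔRFU.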
* hit, by the source's call. The entries come from a sample that favours hits as a whole. Potency is read from the fitted curve at half-maximal effect.

Screening Cc1ccc(NC(=O)c2sc3nc(-c4ccc(F)cc4)cn3c2C)cc1Cl returned KDM5B inh inactive.
COc1c(CNC(C)c2nnc3n2CCCCC3)c(C(C)C)nn1C (stereo unspecified) was read as KDM5B inh inactive.
For COc1ccc(C(=O)NCC(=O)N2CCN(c3ccccn3)CC2)c(C)c1 the results were KDM5B inh 22µM*.
For Cc1cc(-c2cc3[nH]ccc3c(C(=O)NCc3c(C)cc(C)[nH]c3=O)n2)ccn1 the results were KDM5B inh 11µM*.
`O=C(NC1CCN(c2cc(-c3cccs3)[nH]n2)CC1)c1cc(F)ccc1Cl` gave KDM5B inh inactive.
Screening COC1CCCN(Cc2cn(-c3ccc(F)cc3)nc2-c2ccccc2Cl)C1 (stereo unspecified) returned KDM5B inh inactive.
Screening O=C(NCc1nc(-c2cccc(F)c2)c(-c2ccccn2)[nH]1)N1CCCC1 returned KDM5B inh 22µM*.
Screening Cc1cc(=O)n(CC(=O)Nc2cc(Cl)ccc2C)c(N2CCOCC2)n1 returned KDM5B inh inactive.
For CC(C)C(NC(=O)c1ccc2c(c1)NC(=O)CS2)c1cccs1 (stereo unspecified) the results were KDM5B inh inactive.
Screening Clc1ccc(Nc2ncc(-c3cccnc3)c3c2OCC3)cc1 returned KDM5B inh 32µM*.
COCCCn1cnc2cccnc21 was read as KDM5B inh inactive.
For CC(NC(=O)C(C)(C)C)C(=O)N1CCN(c2ccccn2)CC1 (stereo unspecified) the results were KDM5B inh 28µM*.
For CCN(CC)CC1CCN(C(=O)c2ccc3cc[nH]c3c2)CC1 the results were KDM5B inh inactive.
FC(F)(F)c1ccc(N2CCC(N[C@@H]3C[C@@H]4OCC[C@@H]43)CC2)nc1 was read as KDM5B inh 20µM*.
For CCc1ccc(NC(=O)C2=CC(c3ccc4c(c3)OCO4)=NS(=O)(=O)N2C)cc1 the results were KDM5B inh inactive.
Cn1c(=O)c2c(nc(Br)n2Cc2ccc(Cl)cc2)n(C)c1=O was read as KDM5B inh inactive.
O=C(Nc1ccccc1)c1cc(-c2cccnc2)nc2ccccc12 was read as KDM5B inh inactive.
`Cc1ccc(C(=O)NCCN2CCc3ccccc3C2)cc1F` gave KDM5B inh inactive.
`CC(=O)N1Cc2ccccc2CC2(CCN(CC3CCCCC3)CC2)C1` gave KDM5B inh inactive.
Screening Cc1cc(C)c(CNC(=O)c2nc(-c3ccnn3C)cc3c2ccn3C(C)C)c(=O)[nH]1 returned KDM5B inh 32µM*.
For CC(Sc1nc2ccccc2[nH]1)C(=O)NC(=O)NC(C)(C)C (stereo unspecified) the results were KDM5B inh inactive.
C/C(=C\c1ccccc1)C(=O)Nc1ccc(C)cc1C was read as KDM5B inh inactive.
For Cc1nnc2sc(-c3ccc(CNC(=O)c4ccccc4Cl)cc3)nn12 the results were KDM5B inh inactive.
`O=C(NC1CCCC1)NC1CCN(c2nc3ncccc3o2)CC1` gave KDM5B inh 35µM*.
O=C(NCc1cccnc1)c1cc(-c2ccccc2F)cc2c1OCCN2Cc1cccnc1 was read as KDM5B inh 28µM*.
Cc1cnn(CC(=O)N2CCC3(CC2)CN(c2ncccn2)CC3CO)c1 (stereo unspecified) was read as KDM5B inh 35µM*.
`c1cncc(COc2cc3c(cn2)NCCN(Cc2ccsc2)C3)c1` gave KDM5B inh 35µM*.
`O=C(NCc1ccccn1)C1(c2cccc(C(F)(F)F)c2)CCOCC1` gave KDM5B inh inactive.
CNC(=O)c1cccc(-c2cnc(NC(=O)c3ccncc3)c3c2CCO3)c1 was read as KDM5B inh inactive.
Screening CC(C)c1noc(-c2cn(C3CCN(C(=O)c4ccc(F)cc4Cl)CC3)nn2)n1 returned KDM5B inh inactive.
For CS(=O)(=O)Nc1cccc(CNC(=O)CCC2CCCCC2)c1 the results were KDM5B inh inactive.
Screening CN1CCOC[C@H]2CCN(C(=O)c3cccc4[nH]ccc34)C[C@H]21 returned KDM5B inh 25µM*.
Screening CCNc1c(NC(=O)NCCc2ccccc2)c(=O)oc2ccccc12 returned KDM5B inh inactive.
Screening COCc1cc(=O)n(CC(=O)Nc2cc(Cl)ccc2OC)c(N2CCOCC2)n1 returned KDM5B inh inactive.
Screening CCc1ccc(NC(=O)Cc2cn(C)c3ccccc23)cc1 returned KDM5B inh inactive.
`O=C(O)C(c1c[nH]c2ccc(CO)cc12)N1CCN(Cc2cccs2)CC1` (stereo unspecified) gave KDM5B inh inactive.
Screening COc1ccccc1NC(=O)C1CC2CCC1C2 (stereo unspecified) returned KDM5B inh inactive.
COc1ccccc1N1CCN(C(=O)Cn2c(=O)[nH]c3ccccc3c2=O)CC1 was read as KDM5B inh inactive.
`O=C(Nc1cccc(F)c1)N1Cc2[nH]cnc2C[C@H]1c1nc(-c2ccncc2)no1` gave KDM5B inh inactive.
CCCNC(=O)C1CCCN1S(=O)(=O)c1ccc(Br)s1 (stereo unspecified) was read as KDM5B inh inactive.
For Cc1ccc(NC(=O)Cn2nc(-c3ccc(F)cc3)c3cnc4ccc(C)cc4c32)cc1 the results were KDM5B inh inactive.
Screening CN(Cc1ccccc1Cl)C(=O)c1ccc2c(c1)CCCN2S(C)(=O)=O returned KDM5B inh inactive.
Screening CCn1cc(S(=O)(=O)NCC2Cn3cccc3C(=O)N2CCOC)cn1 (stereo unspecified) returned KDM5B inh inactive.
`OC1(c2cccc3ccccc23)CCN(Cc2ccccc2)C1` (stereo unspecified) gave KDM5B inh inactive.
For O=C(OCC(=O)c1c[nH]c2ccccc12)c1ccccc1C(=O)c1ccc(Cl)c([N+](=O)[O-])c1 the results were KDM5B inh inactive.
`NS(=O)(=O)c1ccc(CNC(=O)c2ccccn2)cc1` gave KDM5B inh inactive.
Screening O=C(NC1CCCCC1)[C@@H]1Cc2nc[nH]c2CN1Cc1ccc(C(F)(F)F)cc1 returned KDM5B inh inactive.
`c1ccc(-c2nc(C3CC3)no2)c(OC2CNC2)c1` gave KDM5B inh inactive.
Screening COC(=O)c1cc(NC(=O)C(C)N(c2ccc(C)c(C)c2)S(C)(=O)=O)ccc1Cl (stereo unspecified) returned KDM5B inh inactive.
For CCN(C(=O)Cn1nc(-c2ccc(C)c(C)c2)ccc1=O)c1cccc(C)c1 the results were KDM5B inh inactive.
Screening CCOC(=O)N1CCN(S(=O)(=O)c2cc(OCC)c(C)cc2OCC)CC1 returned KDM5B inh inactive.
For CNC(=O)[C@@H]1CN(C(=O)c2cocn2)C[C@H]1COC the results were KDM5B inh inactive.
Screening CN(C)C(=O)C1CCCN(c2nc3ncccc3o2)C1 (stereo unspecified) returned KDM5B inh 25µM*.

Screens as filed in PubChem BioAssay.
